Bioassay records (PubChem)
This is a sample that favours compounds with a hit; in the whole collection about 3.2% have one here.
Coupling enz: coupling enzyme interference in Giardia aldolase counter-screen | activity change, negative = inhibition, % at 58.2 µM, hits read low | actives 0.67% (n = 290,000) | coupling enzyme system counterscreen, AmpLite Red fluorescence; in the data active = activity change below about -30%
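Counterscreen of the coupled detection system alone, without aldolase: glyceraldehyde-3-phosphate coupling enzymes plus AmpLite Red readout. Compounds at 57.5 uM final, 10 min RT preincubation, 20 min RT reaction, fluorescence 525/598 nm.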
GALK inh: inhibitors of human galactokinase. actives 0.007% (n = 270,000). P51570. Potency, µM (top dose mostly 57.5 µM), for the others: at the highest dose activity change, negative = inhibition, hits mostly inhibitors. AID 1868. Purified GALK, Kinase-Glo residual ATP luminescence; also: potency is read from the fitted curve at half-maximal effect
Target sequence (P51570 whole entry, looked up): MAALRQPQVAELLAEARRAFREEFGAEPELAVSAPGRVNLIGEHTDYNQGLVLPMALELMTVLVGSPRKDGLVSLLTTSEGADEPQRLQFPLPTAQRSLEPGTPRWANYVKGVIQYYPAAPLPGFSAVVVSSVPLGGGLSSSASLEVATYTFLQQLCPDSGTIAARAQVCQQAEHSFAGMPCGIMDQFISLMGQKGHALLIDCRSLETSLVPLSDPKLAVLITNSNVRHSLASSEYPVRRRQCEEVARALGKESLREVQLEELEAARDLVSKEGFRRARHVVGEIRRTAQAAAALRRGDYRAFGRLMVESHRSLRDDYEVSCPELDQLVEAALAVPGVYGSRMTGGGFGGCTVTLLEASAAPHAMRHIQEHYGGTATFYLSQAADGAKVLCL
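Kinase-Glo Plus luminescence measured ATP left after a 1 h room-temperature reaction. The reaction used 5 nM GALK, 100 uM galactose and 35 uM ATP at pH 8.0 (20 mM HEPES, 5 mM MgCl2, 60 mM NaCl, 1 mM DTT, 0.01% BSA).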
VDR inh: inhibitors of human vitamin D receptor. Potency, µM, without a hit: max response, negative = inhibition, actives largely listed as inhibitors. VDR-SRC2-3 peptide fluorescence polarization, 2 h. actives 0.93% (n = 400,000). P11473. AID 504847; also: potency is read from the fitted curve at half-maximal effect
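The screen uses fluorescence polarization to detect compounds that interfere with recruitment of the SRC2-3 coactivator peptide to VDR; plates are read after 2 h at room temperature.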
USP2a block: inhibitors of human ubiquitin-specific protease USP2a | actives 0.01% (n = 330,000) | Potency, µM (top dose mostly 38.3 µM), without a hit: top-dose activity change, negative = inhibition, hits mostly inhibitors | USP2 core, Ub-CHOP2 coupled fluorogenic reporter, 485/531;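 also: potency is read from the fitted curve at half-maximal effect; plate controls were DMSO wells for no effect and full inhibition by NEM control for full effect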
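Deubiquitinase activity read as fluorescence (485/531 nm) after Ub-CHOP2 cleavage activates the enterokinase reporter on its substrate; USP2 core 10nM, Ub-CHOP2 and substrate 25nM each, 30min compound preincubation then 60min RT; data normalized to NEM, curves fitted.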
USP1 inh: blocks the human USP1/UAF1 deubiquitinase complex; actives 0.23% (n = 390,000); O94782; recombinant USP1/UAF1, Ub-Rhodamine cleavage fluorescence; Potency, µM (titrated, usually from 57.1 µM), for the others: top-dose activity change, negative = inhibition, actives largely listed as inhibitors; also: potency is read from the fitted curve at half-maximal effect; nearly all actives have a fitted effect of over 60% in size
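USP1/UAF1 complex at 1 nM was preincubated with compound for 15 min at room temperature, then Ub-Rho substrate (150nM final) was added. Fluorescence (480/540 nm) was read kinetically, 6 reads every 60 seconds.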
PLK1 PBD inh: inhibitors of human PLK1 polo-box domain binding. AID 720504. Plk1 PBD binding of FITC phosphopeptide, fluorescence polarization. Potency, µM, inactives show max response, negative = inhibition, actives largely listed as inhibitors. actives 2.8% (n = 360,000); also: potency is read from the fitted curve at half-maximal effect; series mostly up to about 57 µM; nearly all actives have a fitted effect of over 65% in size
Numbers without * were called inactive; ? = inconclusive; . = no result given. Unless noted, calls follow the shape of the dose curve; as a rule, active = well fitted curve in the direction sought with a large enough effect; inconclusive = small, poorly fitted or top-dose-only effect, or another doubt; inactive = no such curve, though single readings can be large; an effect the other way counts as inactive or inconclusive. Unless noted, % is scaled to controls: 0 for no effect and ±100 for the full control effect.

SMILES	Coupling enz	GALK inh	VDR inh	USP2a block	USP1 inh	PLK1 PBD inh
O=C(O)c1cccc(CN2C(=O)c3ccccc3C2=O)c1	14	0%	-15%	0%	-31%	-8%
CCN1C(=O)[C@H]2[C@H]3CN=C(SCC(=O)c4ccccc4)N3[C@@](C)(C(=O)OC)[C@H]2C1=O	.	.	45µM*	3%	-16%	?
O=S(=O)(NCCN1CCOCC1)c1cccs1	5	-1%	-11%	4%	-12%	2%
Cc1cnccc1CN(C)Cc1cn(C)nc1-c1cccc(Cl)c1	3	0%	18%	7%	-16%	1%
CC(=O)OCC1=C(C(=O)O)N2C(=O)[C@@H](NC(=O)Cc3cccs3)[C@H]2SC1	-4	.	?	3%	16%	?
O=C(Cn1cc2c(n1)CCCC2)NCc1cccnc1	3	0%	8%	6%	-10%	-1%
O=C(NN=C1CCCC1)c1ccccc1O	1	-3%	-10%	-4%	-18%	-4%
c1ccc(CCn2cnc3ccccc32)cc1	2	1%	3%	-5%	-12%	1%
O=C(O)COc1ccccc1C=NNc1ccc([N+](=O)[O-])cc1S(=O)(=O)Nc1ccc(Cl)cc1	.	.	?	-9%	?	24µM*
O=C(CNC(=O)c1ccccc1F)NCCOc1cccc(Cl)c1Cl	-1	0%	14%	-1%	-2%	-1%
CCc1c(C(C)S(=O)(=O)c2ccccc2)[nH]c(=O)n1CC (centres undefined)	0	3%	-24%	0%	-8%	15µM*
CC1CCCN(C(=O)CSc2nnc(-c3ccc(S(=O)(=O)N4CCOCC4)cc3)n2C)C1 (centres undefined)	9	0%	0%	1%	-11%	-7%
N/C(=N\OC(=O)CSc1ccccc1)c1ccc([N+](=O)[O-])cc1	-1	0%	-1%	3%	-7%	27µM*
CC(CN1CCCCC1)OC(=O)COc1ccc(Cl)cc1 (centres undefined)	2	6%	?	2%	-3%	24µM*
CC1(C)CC(NC(=O)C2CCN(S(=O)(=O)c3cccc(C(F)(F)F)c3)CC2)CC(C)(C)N1	.	.	-19%	1%	-8%	0%
CC(=O)Nc1ccc(NC(=O)Cn2c(CC(=O)N3CCCC3)nc3ccccc32)cc1	1	12%	-19%	0%	-6%	30µM*
COc1ccc2c(c1)c(CC(=O)OC(C)C(=O)N(C)C)c(C)n2C(=O)c1ccc(Cl)cc1 (centres undefined)	-1	0%	6%	-2%	-17%	-5%
CN(CC(=O)NCCc1ccc(S(N)(=O)=O)cc1)S(=O)(=O)c1cccc2nsnc12	-1	1%	9%	0%	-2%	-5%
COc1ccc(Cl)cc1NS(=O)(=O)c1ccc(S(=O)(=O)N2CCCC2)cc1	0	1%	6%	-5%	-6%	-17%
O=[N+]([O-])c1cc(S(=O)(=O)N2CCCCCC2)ccc1F	15	-6%	-18%	0%	-20%	15µM*
CCOc1cc(/C=N/O)ccc1OCc1ccc([N+](=O)[O-])cc1	-13	0%	?	1%	-13%	24µM*
Cc1cn([C@H]2C[C@H](O)[C@@H](CNCc3ccccc3)O2)c(=O)[nH]c1=O	.	.	.	.	-22%	-10%
COc1cccc(-c2nc(N(C)C)c3ccccc3n2)c1	-9	.	56µM*	.	.	.
COc1ccc(-n2c(NC(=O)c3ccco3)c(C#N)c3nc4ccccc4nc32)cc1	-52*	-5%	-19%	-5%	-24%	?
O=C(Cc1ccccc1F)Nc1cccc(S(=O)(=O)N2CCCCC2)c1	.	.	.	.	-16%	3%
CCOC(=O)c1c(N)sc(C(O)(C(F)(F)F)C(F)(F)F)c1-c1ccccc1	-7	-1%	?	-1%	-25%	27µM*
O=C(Cn1nc(-c2ccc(Cl)cc2)c2ccccc2c1=O)NCC1CCCO1 (centres undefined)	5	3%	?	3%	-17%	13µM*
